Experiment in all cases: DAPPL (digital affinity profiling via proximity ligation, sequencing); 10 mM Tris-HCl pH 7.5, 50 mM NaCl, 1 mM DTT, 4% glycerol, room temperature, 30 min; GST-TFs on glutathione beads, 16-mer random dsDNA library, 0.1% formaldehyde crosslink after washing; high values mean tight binding
Holding throughout (conditions): protein: recombinant; tags: N-terminal GST; dsDNA, one strand shown

For experiment [1], the target named is T1, ELK1 (Homo sapiens, UniProt P19419 1-428).
T1 sequence: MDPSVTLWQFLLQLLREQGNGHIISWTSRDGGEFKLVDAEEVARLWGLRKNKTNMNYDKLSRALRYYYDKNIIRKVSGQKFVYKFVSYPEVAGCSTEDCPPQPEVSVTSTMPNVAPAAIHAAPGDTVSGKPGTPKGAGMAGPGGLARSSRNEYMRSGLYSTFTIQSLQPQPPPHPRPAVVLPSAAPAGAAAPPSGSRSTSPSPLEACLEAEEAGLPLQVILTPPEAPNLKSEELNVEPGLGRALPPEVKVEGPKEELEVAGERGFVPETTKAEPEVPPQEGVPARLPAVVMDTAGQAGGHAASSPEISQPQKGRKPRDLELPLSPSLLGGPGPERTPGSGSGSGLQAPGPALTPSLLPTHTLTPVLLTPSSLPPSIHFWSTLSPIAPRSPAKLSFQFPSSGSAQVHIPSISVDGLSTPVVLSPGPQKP
The method in brief: (§1)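 Pools were built from human transcription factors expressed in yeast as GST fusions, captured on glutathione beads and DNA-barcoded, along with a tag-only sample. Incubation with 200 nmole of a 16-mer random double-stranded DNA library lasted 30 min at room temperature in Tris/NaCl/DTT/glycerol buffer, and was followed by washing, 0.1% formaldehyde crosslinking, proximity ligation, PCR amplification and Illumina NextSeq500 sequencing. Binding signal is the quotient of each hexamer's read frequency for a factor and its frequency for the tag-only sample.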

The target of experiment [2] is T2, GABPA (Homo sapiens, UniProt Q06546 1-454).
T2 sequence: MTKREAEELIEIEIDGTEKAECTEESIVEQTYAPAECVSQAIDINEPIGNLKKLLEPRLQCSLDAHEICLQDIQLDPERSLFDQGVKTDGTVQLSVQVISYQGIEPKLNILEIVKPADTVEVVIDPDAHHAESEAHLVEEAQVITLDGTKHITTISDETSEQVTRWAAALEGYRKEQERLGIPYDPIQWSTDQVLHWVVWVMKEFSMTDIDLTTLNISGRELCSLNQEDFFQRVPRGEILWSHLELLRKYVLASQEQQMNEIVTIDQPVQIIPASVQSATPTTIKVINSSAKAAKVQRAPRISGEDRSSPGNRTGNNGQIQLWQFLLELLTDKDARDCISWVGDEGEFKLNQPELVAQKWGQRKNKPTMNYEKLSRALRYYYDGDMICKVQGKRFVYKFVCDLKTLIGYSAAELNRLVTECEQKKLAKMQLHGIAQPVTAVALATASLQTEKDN
Put shortly:
as §1

Experiment [3] addresses T3, ERG (Homo sapiens, UniProt P11308 1-479).
T3 sequence: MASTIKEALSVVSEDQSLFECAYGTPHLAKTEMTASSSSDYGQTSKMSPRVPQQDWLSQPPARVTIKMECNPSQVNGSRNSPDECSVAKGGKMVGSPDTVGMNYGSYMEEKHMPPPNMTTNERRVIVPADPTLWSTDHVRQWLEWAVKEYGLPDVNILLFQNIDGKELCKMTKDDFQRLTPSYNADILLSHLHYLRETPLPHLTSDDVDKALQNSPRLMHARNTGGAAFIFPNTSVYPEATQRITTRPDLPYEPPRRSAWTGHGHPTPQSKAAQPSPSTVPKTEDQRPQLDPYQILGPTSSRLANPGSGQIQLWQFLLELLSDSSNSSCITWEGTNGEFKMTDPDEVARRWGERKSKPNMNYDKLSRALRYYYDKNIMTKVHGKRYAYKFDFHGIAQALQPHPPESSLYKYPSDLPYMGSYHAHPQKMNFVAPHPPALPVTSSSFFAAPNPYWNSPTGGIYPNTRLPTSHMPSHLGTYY
Put shortly: as §1

Experiment [4] addresses ELF1 (Homo sapiens, UniProt P32519 1-619). The method in brief: as §1
For experiment [5], the target named is T4, EHF (Homo sapiens, UniProt Q9NZC4 1-300).
T4 sequence: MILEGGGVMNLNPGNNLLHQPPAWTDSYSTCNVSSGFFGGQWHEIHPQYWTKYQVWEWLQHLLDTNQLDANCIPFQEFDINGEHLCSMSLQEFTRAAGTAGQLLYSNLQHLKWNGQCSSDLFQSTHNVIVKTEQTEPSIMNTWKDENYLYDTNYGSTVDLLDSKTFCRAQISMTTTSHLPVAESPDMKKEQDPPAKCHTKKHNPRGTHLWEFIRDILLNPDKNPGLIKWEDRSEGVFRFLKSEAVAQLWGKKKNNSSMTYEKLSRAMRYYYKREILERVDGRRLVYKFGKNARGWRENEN
The method in brief:
as §1

In experiment [6] the target is SPI1 (Homo sapiens, UniProt P17947 1-270). The method in brief:
as §1

Experiment [7] deals with SPIB (Homo sapiens, UniProt Q01892 1-262). Put shortly: as §1
SPIB, sequence (Q01892 whole entry): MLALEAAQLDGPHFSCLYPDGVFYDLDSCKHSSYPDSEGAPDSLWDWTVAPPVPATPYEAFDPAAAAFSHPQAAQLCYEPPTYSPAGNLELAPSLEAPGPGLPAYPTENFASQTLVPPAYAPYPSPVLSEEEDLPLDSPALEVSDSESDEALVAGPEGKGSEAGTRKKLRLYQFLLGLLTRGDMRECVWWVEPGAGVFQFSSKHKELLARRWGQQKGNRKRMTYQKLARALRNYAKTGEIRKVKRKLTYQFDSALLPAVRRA
Experiment [8] deals with T5, FEV (Homo sapiens, UniProt Q99581 1-238).
T5 sequence: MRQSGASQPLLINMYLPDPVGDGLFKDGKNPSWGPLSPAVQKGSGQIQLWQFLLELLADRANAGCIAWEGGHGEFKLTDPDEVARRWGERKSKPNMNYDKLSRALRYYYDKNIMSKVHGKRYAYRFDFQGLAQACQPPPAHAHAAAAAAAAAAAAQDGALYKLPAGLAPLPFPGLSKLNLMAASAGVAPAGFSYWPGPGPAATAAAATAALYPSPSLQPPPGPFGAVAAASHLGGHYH
The method in brief: as §1

Experiment [9] addresses ETV5 (Homo sapiens, UniProt P41161 1-510). The method in brief:
as §1

For experiment [10], the target named is ELF4 (Homo sapiens, UniProt Q99607 1-663). Put shortly:
as §1

Experiment [11] concerns the target T6, ETV2 (Homo sapiens, UniProt O00321 1-342).
T6 sequence: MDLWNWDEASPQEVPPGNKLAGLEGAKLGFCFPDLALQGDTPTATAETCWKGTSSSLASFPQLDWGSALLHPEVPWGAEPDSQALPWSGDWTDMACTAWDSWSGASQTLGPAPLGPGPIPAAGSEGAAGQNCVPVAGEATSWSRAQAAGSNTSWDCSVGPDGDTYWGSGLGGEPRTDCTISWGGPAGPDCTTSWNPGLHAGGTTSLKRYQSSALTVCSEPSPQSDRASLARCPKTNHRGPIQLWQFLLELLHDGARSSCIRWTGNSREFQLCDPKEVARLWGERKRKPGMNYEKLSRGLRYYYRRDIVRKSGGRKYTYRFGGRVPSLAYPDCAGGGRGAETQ
Put shortly:
as §1

For experiment [12], the target named is ETV1 (Homo sapiens, UniProt P50549 1-477). The method in brief: as §1
ETV1, sequence (P50549 whole entry): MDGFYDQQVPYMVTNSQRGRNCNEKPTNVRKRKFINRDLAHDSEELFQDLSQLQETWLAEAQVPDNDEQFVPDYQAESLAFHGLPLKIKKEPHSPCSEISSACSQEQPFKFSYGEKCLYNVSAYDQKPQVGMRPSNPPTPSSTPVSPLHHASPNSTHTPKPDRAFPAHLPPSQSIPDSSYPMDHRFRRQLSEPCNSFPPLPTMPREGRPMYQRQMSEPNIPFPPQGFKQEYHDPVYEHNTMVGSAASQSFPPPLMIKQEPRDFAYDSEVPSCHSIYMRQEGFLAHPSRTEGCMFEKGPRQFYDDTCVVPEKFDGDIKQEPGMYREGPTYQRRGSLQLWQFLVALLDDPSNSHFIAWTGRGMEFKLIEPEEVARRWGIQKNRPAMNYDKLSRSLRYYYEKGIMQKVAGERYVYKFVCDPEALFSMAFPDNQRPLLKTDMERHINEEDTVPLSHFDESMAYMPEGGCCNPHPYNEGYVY
Experiment [13] addresses T7, ERF (Homo sapiens, UniProt P50548 1-548).
T7 sequence: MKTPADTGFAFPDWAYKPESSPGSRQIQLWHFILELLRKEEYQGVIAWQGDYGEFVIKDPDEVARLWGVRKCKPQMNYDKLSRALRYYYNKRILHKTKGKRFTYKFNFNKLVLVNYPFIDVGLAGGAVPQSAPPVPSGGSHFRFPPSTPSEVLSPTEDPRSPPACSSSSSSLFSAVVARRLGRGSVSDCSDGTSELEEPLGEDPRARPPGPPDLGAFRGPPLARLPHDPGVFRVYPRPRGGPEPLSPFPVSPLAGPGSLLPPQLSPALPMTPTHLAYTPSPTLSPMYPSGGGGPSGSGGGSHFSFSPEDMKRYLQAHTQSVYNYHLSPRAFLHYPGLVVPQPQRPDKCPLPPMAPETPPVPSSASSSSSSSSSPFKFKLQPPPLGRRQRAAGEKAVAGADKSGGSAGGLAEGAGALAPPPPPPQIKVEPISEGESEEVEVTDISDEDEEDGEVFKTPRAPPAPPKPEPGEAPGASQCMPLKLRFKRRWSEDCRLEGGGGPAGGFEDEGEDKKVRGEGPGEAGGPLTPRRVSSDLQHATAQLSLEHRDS
The method in brief: as §1

The target of experiment [14] is T8, SPDEF (Homo sapiens, UniProt O95238 1-335).
T8 sequence: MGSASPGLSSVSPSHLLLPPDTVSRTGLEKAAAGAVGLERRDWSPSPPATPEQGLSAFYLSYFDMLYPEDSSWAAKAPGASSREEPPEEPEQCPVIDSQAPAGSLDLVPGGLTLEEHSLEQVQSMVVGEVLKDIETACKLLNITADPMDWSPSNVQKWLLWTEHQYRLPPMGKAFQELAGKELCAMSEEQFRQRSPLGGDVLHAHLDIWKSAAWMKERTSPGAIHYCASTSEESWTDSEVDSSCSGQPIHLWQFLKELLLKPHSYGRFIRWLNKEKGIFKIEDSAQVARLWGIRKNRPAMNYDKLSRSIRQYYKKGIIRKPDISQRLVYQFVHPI
The method in brief:
as §1

Experiment [15] concerns the target T9, ETV3 (Homo sapiens, UniProt P41162-2 1-143).
T9 sequence: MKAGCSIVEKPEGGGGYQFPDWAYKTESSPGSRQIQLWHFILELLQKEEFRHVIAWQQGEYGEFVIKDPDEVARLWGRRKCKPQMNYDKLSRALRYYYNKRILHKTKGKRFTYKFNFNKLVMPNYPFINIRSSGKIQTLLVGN
The method in brief: as §1

Experiment [16] has as its target T10, ELK4 (Homo sapiens, UniProt P28324-2 1-405).
T10 sequence: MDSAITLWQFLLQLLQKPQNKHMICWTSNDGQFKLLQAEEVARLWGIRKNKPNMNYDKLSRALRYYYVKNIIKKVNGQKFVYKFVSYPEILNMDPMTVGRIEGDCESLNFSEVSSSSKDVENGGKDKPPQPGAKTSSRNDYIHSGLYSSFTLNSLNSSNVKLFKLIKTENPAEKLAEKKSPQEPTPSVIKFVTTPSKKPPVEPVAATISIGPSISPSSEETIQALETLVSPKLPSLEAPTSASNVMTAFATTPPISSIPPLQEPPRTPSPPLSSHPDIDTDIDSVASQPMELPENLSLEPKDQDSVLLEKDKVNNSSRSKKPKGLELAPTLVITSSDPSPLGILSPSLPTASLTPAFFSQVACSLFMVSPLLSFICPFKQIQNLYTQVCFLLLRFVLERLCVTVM
Put shortly: as §1

ETV5, sequence (P41161 whole entry): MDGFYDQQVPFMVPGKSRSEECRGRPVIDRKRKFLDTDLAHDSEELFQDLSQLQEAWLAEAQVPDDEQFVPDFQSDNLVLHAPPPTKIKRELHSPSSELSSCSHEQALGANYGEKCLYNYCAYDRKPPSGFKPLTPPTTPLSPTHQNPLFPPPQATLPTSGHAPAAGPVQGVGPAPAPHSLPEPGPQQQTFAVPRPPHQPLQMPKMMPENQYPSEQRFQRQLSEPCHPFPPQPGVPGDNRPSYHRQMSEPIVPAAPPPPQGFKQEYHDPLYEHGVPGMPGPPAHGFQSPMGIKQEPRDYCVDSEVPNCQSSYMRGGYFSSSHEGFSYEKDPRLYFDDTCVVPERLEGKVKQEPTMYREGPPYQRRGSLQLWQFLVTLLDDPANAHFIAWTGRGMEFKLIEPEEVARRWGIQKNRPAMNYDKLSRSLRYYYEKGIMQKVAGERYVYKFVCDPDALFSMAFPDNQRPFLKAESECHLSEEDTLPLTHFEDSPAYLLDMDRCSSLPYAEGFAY
ELF4, sequence (Q99607 whole entry): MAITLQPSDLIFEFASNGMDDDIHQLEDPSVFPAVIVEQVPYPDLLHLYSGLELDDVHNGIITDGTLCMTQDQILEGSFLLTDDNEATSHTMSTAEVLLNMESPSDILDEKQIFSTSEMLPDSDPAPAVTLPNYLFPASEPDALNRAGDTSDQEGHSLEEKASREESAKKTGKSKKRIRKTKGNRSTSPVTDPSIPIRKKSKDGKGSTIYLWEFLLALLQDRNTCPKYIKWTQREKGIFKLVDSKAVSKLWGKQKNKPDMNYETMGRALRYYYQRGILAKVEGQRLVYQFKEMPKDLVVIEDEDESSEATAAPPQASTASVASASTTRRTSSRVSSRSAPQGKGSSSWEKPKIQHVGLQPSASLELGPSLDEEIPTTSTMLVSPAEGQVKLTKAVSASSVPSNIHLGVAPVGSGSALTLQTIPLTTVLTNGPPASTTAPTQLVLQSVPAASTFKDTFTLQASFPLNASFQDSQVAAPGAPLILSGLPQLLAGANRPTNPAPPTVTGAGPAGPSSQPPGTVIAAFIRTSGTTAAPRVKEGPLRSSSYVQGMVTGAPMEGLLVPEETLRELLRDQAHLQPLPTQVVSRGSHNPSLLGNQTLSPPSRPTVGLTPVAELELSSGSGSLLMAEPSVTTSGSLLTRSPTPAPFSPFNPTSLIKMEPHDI
ELF1, sequence (P32519 whole entry): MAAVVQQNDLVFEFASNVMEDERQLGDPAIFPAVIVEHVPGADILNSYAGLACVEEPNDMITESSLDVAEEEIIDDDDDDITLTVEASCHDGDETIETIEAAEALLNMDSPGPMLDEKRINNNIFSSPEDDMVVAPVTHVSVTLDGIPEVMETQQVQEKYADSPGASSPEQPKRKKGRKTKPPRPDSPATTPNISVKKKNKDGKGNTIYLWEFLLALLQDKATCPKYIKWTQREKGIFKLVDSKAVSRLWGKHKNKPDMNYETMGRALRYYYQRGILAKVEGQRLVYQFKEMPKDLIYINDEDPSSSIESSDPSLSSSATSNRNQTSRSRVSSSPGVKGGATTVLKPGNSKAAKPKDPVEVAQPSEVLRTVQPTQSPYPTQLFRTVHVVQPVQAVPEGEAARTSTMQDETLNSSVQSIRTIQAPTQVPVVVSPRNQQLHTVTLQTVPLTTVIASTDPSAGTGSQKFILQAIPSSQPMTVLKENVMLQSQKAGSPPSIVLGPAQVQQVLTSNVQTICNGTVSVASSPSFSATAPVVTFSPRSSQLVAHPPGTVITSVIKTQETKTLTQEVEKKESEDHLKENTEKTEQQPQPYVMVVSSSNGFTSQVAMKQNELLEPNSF

With TCGTAT, the binding signal in experiment [1] was 1.08 fold enrichment (6-mer frequency, TF over GST control); in [2], 1.01 fold enrichment (6-mer frequency, TF over GST control); in [3], 1.03 fold enrichment (6-mer frequency, TF over GST control); in experiment [4] it was 1.03 fold enrichment (6-mer frequency, TF over GST control); in experiment [5] it was 1 fold enrichment (6-mer frequency, TF over GST control); in [6] it was 1.02 fold enrichment (6-mer frequency, TF over GST control). Also, the binding signal in [7] is 1.07 fold enrichment (6-mer frequency, TF over GST control); in experiment [8], 1.05 fold enrichment (6-mer frequency, TF over GST control); in experiment [9], 1.02 fold enrichment (6-mer frequency, TF over GST control); in experiment [10] it was 1.02 fold enrichment (6-mer frequency, TF over GST control); in [11] it was 1.12 fold enrichment (6-mer frequency, TF over GST control); in [12], 1 fold enrichment (6-mer frequency, TF over GST control). In addition, the binding signal in experiment [13] is 1.06 fold enrichment (6-mer frequency, TF over GST control); in experiment [14], 1.05 fold enrichment (6-mer frequency, TF over GST control); in experiment [15], 1.05 fold enrichment (6-mer frequency, TF over GST control).

With CGAAGG, the binding signal in experiment [2] is 1 fold enrichment (6-mer frequency, TF over GST control); in experiment [5], 1.03 fold enrichment (6-mer frequency, TF over GST control); in [9], 1.05 fold enrichment (6-mer frequency, TF over GST control); in experiment [16], 1.06 fold enrichment (6-mer frequency, TF over GST control).

Values taken from article PMC7862700, “An all-to-all approach to the identification of sequence-specific readers for epigenetic DNA modifications on cytosine”.
